Experimental data as given in PubChem BioAssay (Tox21).
Unmarked numbers belong to inactive results. Records with an inconclusive call do not appear. A call without a number means that no potency is given here. Active and inactive are the calls of the source. Unless noted, the call rests on the fitted dose curve; in most records, active means well fitted curve in the direction sought with a large enough effect in the repeat runs; inconclusive means weak or mixed curves; inactive means no such curve, though single readings can be large; an effect the other way counts as inactive or inconclusive.

Columns and labels:
[1] = qHTS assay to identify small molecule agonists of the estrogen receptor alpha (ER-alpha) signaling pathway in the presence of an antagonist - cell viability counter screen (AID 1259386);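 further: series mostly up to about 92 µM; cells exposed to compounds for 22 h at 37 °C before the viability read; nearly all actives have a fitted effect of over 30% in size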
How it was run: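 Steps: 5-day stripped-FBS culture; seed and incubate 24hr; add ICI-182,780 (10.0nM final); pin 15-point compound titration; incubate 22hr at 37C; add CellTiter-Fluor at 21hr; read fluorescence.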

[2] = target: Progesterone receptor (Homo sapiens) (UniProt P06401); assay: qHTS assay to identify small molecule agonists of the progesterone receptor (PR) signaling pathway (AID 1346784; calls by dose curve; further: nearly all actives have a fitted effect of over 30% in size)
Sequence of Progesterone receptor (Homo sapiens) (P06401 whole entry, looked up): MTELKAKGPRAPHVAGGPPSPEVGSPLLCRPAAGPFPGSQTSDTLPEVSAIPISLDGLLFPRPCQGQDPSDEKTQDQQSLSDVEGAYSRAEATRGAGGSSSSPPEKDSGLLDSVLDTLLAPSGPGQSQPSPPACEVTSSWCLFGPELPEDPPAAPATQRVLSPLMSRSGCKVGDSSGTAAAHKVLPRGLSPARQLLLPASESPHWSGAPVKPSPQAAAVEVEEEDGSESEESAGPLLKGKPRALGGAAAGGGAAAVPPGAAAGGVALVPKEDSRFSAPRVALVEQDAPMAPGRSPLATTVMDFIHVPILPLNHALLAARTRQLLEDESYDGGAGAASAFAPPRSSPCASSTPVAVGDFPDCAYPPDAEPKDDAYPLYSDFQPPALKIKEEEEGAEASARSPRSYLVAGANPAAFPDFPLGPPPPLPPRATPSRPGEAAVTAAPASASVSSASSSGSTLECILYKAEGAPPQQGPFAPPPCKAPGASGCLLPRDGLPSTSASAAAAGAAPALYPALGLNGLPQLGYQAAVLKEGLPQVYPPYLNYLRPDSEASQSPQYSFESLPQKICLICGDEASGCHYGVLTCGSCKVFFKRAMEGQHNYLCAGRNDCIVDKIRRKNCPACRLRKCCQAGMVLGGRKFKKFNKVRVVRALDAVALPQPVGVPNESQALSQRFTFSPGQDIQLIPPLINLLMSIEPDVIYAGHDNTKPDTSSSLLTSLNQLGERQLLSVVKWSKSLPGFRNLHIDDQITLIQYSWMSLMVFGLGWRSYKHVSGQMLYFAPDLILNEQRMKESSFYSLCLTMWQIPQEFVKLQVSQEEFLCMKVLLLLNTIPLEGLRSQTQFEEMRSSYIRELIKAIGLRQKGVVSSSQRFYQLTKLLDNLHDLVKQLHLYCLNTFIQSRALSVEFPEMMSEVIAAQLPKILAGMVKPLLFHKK
How it was run: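 Compounds were tested for PR agonism in HEK 293T cells bearing a beta-lactamase gene under UAS control. Treatment lasted 16 hr at 37C; signal came from fluorescence of a FRET substrate.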

[3] = target: Progesterone receptor (Homo sapiens) (UniProt P06401); assay: qHTS assay to identify small molecule antagonists of the progesterone receptor (PR) signaling pathway (AID 1346795; active means well fitted inhibition curve with a large enough effect in the signal ratio in the repeat runs, not every such curve was filed as active; the % refers to the signal ratio)
How it was run: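 In HEK293T cells bearing the PR-UAS-bla reporter, compound effects on promegestone-driven (1 nM) beta-lactamase expression are assessed after 16 hr using a fluorescent FRET substrate incubated 2 hr at room temperature.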

[4] = qHTS assay to identify small molecule antagonists of the progesterone receptor (PR) signaling pathway - cell viability counter screen (AID 1346798); further: nearly all actives have a fitted effect of over 50% in size; further: potency means the concentration at half of the fitted maximal effect
How it was run: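 Following a 4 hr attachment, PR-UAS-bla HEK293T cells in charcoal-stripped FBS medium were exposed to compounds with R5020 for 16 hr; CellTiter-Glo was added and luminescence read after 30 min at room temperature.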

[5] = qHTS assay to identify small molecule agonists of the TGF-beta/Smad signaling pathway - cell viability counter screen (AID 1346829); further: top concentration of the series differs between compounds; nearly all actives have a fitted effect of over 45% in size
How it was run: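 Here the cytotoxicity of library compounds is measured in SBE-bla HEK 293T cells treated for 5 hr, using CellTiter-Glo added to wells already read for the beta-lactamase reporter.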

[6] = qHTS assay to identify small molecule agonists of the TGF-beta/Smad signaling pathway (AID 1346859; active means well fitted activation curve with a large enough effect in the signal ratio in the repeat runs, not every such curve was filed as active; the % refers to the signal ratio; further: series mostly up to about 77 µM)
How it was run: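 Each well held 4,000 SBE-bla HEK 293T cells incubated overnight before compound addition; 5 hr later the cleavable FRET substrate went on for 2 hr at room temperature, and fluorescence was read at two emissions.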

[7] = Human pregnane X receptor (PXR) small molecule agonists, qHTS cell viability counter screen (AID 1346977); further: nearly all actives have a fitted effect of over 50% in size
How it was run: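 Tox21 qHTS format; PXR-Luc HepG2, 2,000/well, charcoal-stripped FBS 5%. Cpd exposure 24hr. Read: CellTiter-Fluor fluorescence, multiplexed with luciferase.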

[8] = Caspase-3/7 induction in HepG2 cells by small molecules, qHTS assay (AID 1346978); further: nearly all actives have a fitted effect of over 15% in size
How it was run: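 Caspase-3/7 induction was measured by Caspase-Glo 3/7 luminescence (30 min, room temperature) after a 17 hr compound exposure of wild-type HepG2 cells seeded at 2,000 per well and pre-incubated 5 hr.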

[9] = Caspase-3/7 induction in CHO-K1 cells by small molecules, qHTS cell viability counter screen (AID 1346979); further: nearly all actives have a fitted effect of over 35% in size
How it was run: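 CellTiter-Fluor viability check, qHTS format: wild-type CHO-K1, 16hr compound treatment, 1hr reagent incubation, fluorescence read.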

[10] = Caspase-3/7 induction in CHO-K1 cells by small molecules, qHTS assay (AID 1346980); further: nearly all actives have a fitted effect of over 15% in size
How it was run: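 Luminescent Caspase-Glo 3/7 read (30min, room temperature) quantified apoptosis induction. Cells were wild-type CHO-K1, treated with compound for 17hr at 37 C and 5% CO2.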

[11] = Caspase-3/7 induction in HepG2 cells by small molecules, qHTS cell viability counter screen (AID 1346981); further: series mostly up to about 92 µM; nearly all actives have a fitted effect of over 30% in size
How it was run: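 The parent HepG2 line is plated at 2,000 cells per well and rested 5 hr before compound pinning from DMSO stocks. Following a 16-hr treatment at 37 C, a fluorogenic live-cell substrate (CellTiter-Fluor) reports viability after 1 hr.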

[12] = target: Nuclear receptor subfamily 1 group I member 2 (Homo sapiens) (UniProt O75469); assay: Human pregnane X receptor (PXR) small molecule agonists, qHTS assay (AID 1346982); further: nearly all actives have a fitted effect of over 35% in size; further: potency means the concentration at half of the fitted maximal effect
Sequence of Nuclear receptor subfamily 1 group I member 2 (Homo sapiens) (O75469 whole entry, looked up): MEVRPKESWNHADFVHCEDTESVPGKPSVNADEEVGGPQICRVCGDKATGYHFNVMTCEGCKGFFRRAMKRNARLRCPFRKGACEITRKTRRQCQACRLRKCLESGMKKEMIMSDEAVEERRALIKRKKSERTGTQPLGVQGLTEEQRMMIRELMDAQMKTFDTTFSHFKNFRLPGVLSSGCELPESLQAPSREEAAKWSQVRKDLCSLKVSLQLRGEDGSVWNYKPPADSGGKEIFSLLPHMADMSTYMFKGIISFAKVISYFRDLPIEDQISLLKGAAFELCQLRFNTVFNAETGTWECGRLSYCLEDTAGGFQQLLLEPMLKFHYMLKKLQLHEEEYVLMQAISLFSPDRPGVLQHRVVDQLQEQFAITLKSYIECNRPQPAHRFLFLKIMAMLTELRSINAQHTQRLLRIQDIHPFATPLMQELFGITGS
How it was run: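 After plating in 5% charcoal-stripped FBS and a 5 hr rest, PXR-Luc HepG2 cells received compounds in DMSO. Following 24 hr at 37 C, ONE-Glo was added and light output read.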

[13] = target: Acetylcholinesterase (Homo sapiens) (UniProt P22303); assay: Acetylcholinesterase (AChE) small molecule antagonists: colormetric cell-based qHTS assay (AID 1347395; calls by dose curve; further: nearly all actives have a fitted effect of over 30% in size)
Sequence of Acetylcholinesterase (Homo sapiens) (P22303 whole entry, looked up): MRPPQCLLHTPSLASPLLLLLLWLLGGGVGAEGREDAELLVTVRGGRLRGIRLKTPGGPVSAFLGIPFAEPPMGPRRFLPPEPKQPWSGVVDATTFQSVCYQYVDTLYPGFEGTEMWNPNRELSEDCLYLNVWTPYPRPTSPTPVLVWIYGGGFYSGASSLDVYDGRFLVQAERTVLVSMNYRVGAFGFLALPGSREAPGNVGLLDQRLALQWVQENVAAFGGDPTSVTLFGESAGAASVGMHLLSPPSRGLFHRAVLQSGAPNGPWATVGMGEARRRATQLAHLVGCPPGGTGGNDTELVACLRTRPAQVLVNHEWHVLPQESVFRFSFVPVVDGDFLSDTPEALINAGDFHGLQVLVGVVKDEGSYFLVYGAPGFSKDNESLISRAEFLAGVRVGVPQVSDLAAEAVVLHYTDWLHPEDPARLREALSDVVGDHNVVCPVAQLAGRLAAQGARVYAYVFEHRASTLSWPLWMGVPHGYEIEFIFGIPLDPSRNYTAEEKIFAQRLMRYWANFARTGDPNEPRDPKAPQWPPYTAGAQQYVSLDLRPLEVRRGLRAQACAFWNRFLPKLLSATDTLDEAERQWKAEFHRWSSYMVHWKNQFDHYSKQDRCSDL
How it was run: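 AChE inhibition read colorimetrically via DTNB–thiocholine in SH-SY5Y cells. Compound 30 min, substrate 90 min, both 37 C.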

[14] = target: Thyrotropin-releasing hormone receptor (Homo sapiens) (UniProt P34981); assay: qHTS assay to identify small molecule agonists of the thyrotropin-releasing hormone receptor (TRHR) signaling pathway (AID 1346891; calls by dose curve; further: series mostly up to about 58 µM)
Sequence of Thyrotropin-releasing hormone receptor (Homo sapiens) (P34981 whole entry, looked up): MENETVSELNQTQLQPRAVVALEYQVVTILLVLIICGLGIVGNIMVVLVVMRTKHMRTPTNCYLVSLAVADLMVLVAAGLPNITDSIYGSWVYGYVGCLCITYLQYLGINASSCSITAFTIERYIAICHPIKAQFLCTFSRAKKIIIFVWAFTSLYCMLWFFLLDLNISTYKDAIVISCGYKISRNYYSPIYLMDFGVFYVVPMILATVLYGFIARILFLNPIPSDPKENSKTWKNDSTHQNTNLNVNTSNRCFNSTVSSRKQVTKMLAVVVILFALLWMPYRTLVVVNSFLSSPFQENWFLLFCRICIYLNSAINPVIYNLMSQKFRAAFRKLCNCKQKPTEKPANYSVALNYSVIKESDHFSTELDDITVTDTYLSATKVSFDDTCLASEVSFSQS
How it was run: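 Screening of agonists relied on calcium signalling in HEK293 cells expressing human TRHR: dye loading 2 h at 37 °C preceded compound addition and a 3-min fluorescence time course.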

[15] = qHTS assay to identify small molecule agonists of the progesterone receptor (PR) signaling pathway - cell viability counter screen (AID 1346799; calls by dose curve; further: nearly all actives have a fitted effect of over 45% in size; further: potency means the concentration at half of the fitted maximal effect)
How it was run: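 Here, 3,000 PR-UAS-bla HEK293T cells per well were treated with compounds for 16 hr after a 6 hr preincubation at 37C and 5% CO2; cell viability is the CellTiter-Glo luminescence signal.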

[16] = target: Thyrotropin-releasing hormone receptor (Homo sapiens) (UniProt P34981); assay: qHTS assay to identify small molecule antagonists of the thyrotropin-releasing hormone receptor (TRHR) signaling pathway (AID 1346877; active means well fitted inhibition curve with a large enough effect in the repeat runs, not every such curve was filed as active; further: series mostly up to about 51 µM)
How it was run: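 Human TRHR in HEK293 cells; inhibition of the intracellular calcium rise triggered by 1 nM TRH was followed by fluorescence over 3 min. Compounds were run at 15 concentrations, three replicates each.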

[17] = qHTS assay to identify small molecule antagonists of the TGF-beta/Smad signaling pathway - cell viability counter screen (AID 1346824); further: nearly all actives have a fitted effect of over 50% in size
How it was run: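 Cytotoxicity counter-screen run in the same wells as the beta-lactamase Smad reporter read: CellTiter-Glo luminescence after 30 min at room temperature. HEK 293T SBE-bla cells had 5 hr compound exposure at 37 C with TGF-beta1 (0.25 ng/mL stock).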

[18] = target: Nuclear receptor subfamily 1 group I member 2 (Rattus norvegicus) (UniProt Q9R1A7); assay: Rat pregnane X receptor (rPXR) activation by small molecules, qHTS assay (AID 1346983); conditions: rPXR luciferase reporter cells, One-Glo luminescence, 24 h; max activation: stronger effect = higher value; further: nearly all actives have a fitted effect of over 20% in size
Sequence of Nuclear receptor subfamily 1 group I member 2 (Rattus norvegicus) (Q9R1A7 whole entry, looked up): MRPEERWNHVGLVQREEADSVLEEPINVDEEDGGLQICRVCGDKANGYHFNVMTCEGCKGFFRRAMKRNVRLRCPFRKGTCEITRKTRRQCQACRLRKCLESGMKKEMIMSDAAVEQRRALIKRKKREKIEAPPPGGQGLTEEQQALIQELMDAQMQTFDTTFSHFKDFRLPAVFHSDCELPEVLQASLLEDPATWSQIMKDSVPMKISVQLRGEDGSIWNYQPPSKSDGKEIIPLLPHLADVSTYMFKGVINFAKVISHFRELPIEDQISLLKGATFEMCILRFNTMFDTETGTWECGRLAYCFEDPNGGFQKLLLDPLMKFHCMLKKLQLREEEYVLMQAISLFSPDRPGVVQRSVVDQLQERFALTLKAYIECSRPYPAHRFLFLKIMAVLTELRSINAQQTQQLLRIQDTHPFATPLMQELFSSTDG
How it was run: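 Luminescent readout (One-Glo luciferase, 30 min room temperature) followed 24 hr compound treatment at 37 C of rPXR cells plated 2,000 per well and preincubated 5hr; qHTS format with compounds delivered in DMSO.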

[19] = target: Nuclear receptor subfamily 1 group I member 2 (Homo sapiens) (UniProt O75469); assay: CYP3A4 induction through human pregnane X receptor (PXR) by small molecules, qHTS assay (AID 1346984); further: nearly all actives have a fitted effect of over 40% in size
How it was run: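 Human PXR activation is tracked via CYP3A4 promoter-luciferase in DPX-2 (HepG2) cells. Compounds treat cells for 24hr at 37C, and luminescence is read after One-Glo.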

[20] = target: Nuclear receptor subfamily 1 group I member 2 (Homo sapiens) (UniProt O75469); assay: Human pregnane X receptor (PXR) activation by small molecules, qHTS assay (AID 1346985); further: nearly all actives have a fitted effect of over 40% in size
How it was run: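 DPX-2 cells (HepG2 co-transfected with a PXR response element and a CYP3A4-promoter luciferase construct) were seeded at 2,000 per well, rested 5 hr at 37C, then exposed to DMSO-dissolved compounds for 24 hr. Activation was read as luciferase luminescence.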

Row | Structure (SMILES) | Potency [1] | Potency [2] | Potency [3] | Potency [4] | outcome [5] | outcome [6] | Potency [7] | Potency [8] | Potency [9] | Potency [10] | Potency [11] | Potency [12] | Potency [13] | outcome [14] | Potency [15] | outcome [16] | Potency [17] | max activation [18] [%] | Potency [19] | Potency [20]
1 | O=S(=O)(O)C(F)(F)C(F)(F)C(F)(F)C(F)(F)C(F)(F)C(F)(F)F | inactive | inactive | inactive | inactive | inactive | inactive | inactive | inactive | inactive | inactive | inactive | inactive | inactive | – | – | – | – | – | – | –
2 | O=C(CCN1CC1)OCC(CO)(COC(=O)CCN1CC1)COC(=O)CCN1CC1 | inactive | inactive | inactive | inactive | inactive | inactive | inactive | inactive | inactive | inactive | inactive | inactive | inactive | inactive | – | – | – | – | – | –
3 | O=NN1CCN(N=O)CC1 | inactive | inactive | inactive | inactive | inactive | inactive | inactive | inactive | inactive | inactive | inactive | inactive | inactive | inactive | inactive | inactive | – | – | – | –
4 | Cc1coc2c1CCC(C)C2 (configuration not stated) | inactive | inactive | inactive | inactive | inactive | inactive | inactive | inactive | inactive | inactive | inactive | – | inactive | – | inactive | – | – | – | – | –
5 | ClC(Cl)(Cl)C(Cl)(Cl)Cl | inactive | inactive | inactive | – | inactive | inactive | inactive | inactive | inactive | inactive | inactive | inactive | inactive | – | inactive | – | inactive | – | – | –
6 | COc1cc(C[C@@H](C)N)c(OC)cc1C | inactive | inactive | inactive | inactive | inactive | inactive | – | inactive | inactive | inactive | inactive | inactive | inactive | inactive | – | inactive | inactive | – | – | –
7 | CC(Cl)(Cl)[N+](=O)[O-] | inactive | inactive | – | inactive | inactive | inactive | inactive | inactive | inactive | inactive | inactive | – | inactive | – | inactive | inactive | inactive | – | – | –
8 | C1CCC(C2CCCCC2)CC1 | inactive | inactive | – | 15.4 µM (active) | inactive | inactive | inactive | inactive | – | inactive | inactive | inactive | inactive | inactive | 8.63 µM (active) | inactive | inactive | – | – | –
9 | CCCCOC(=O)c1ccccc1N | inactive | inactive | – | inactive | inactive | inactive | inactive | inactive | inactive | inactive | inactive | inactive | inactive | inactive | inactive | inactive | inactive | – | – | –
10 | CSc1nc(N=[N+]=[N-])nc(NC(C)C)n1 | inactive | inactive | – | inactive | inactive | inactive | inactive | inactive | inactive | inactive | inactive | 61.1 µM (active) | inactive | inactive | inactive | – | inactive | – | – | –
11 | CCS(=O)(=O)C(C)(C)S(=O)(=O)CC | inactive | inactive | – | inactive | inactive | – | inactive | inactive | inactive | inactive | inactive | inactive | inactive | inactive | inactive | – | inactive | -0.861 | inactive | inactive
12 | O=[N+]([O-])c1cccc2cccnc12 | inactive | inactive | – | inactive | inactive | inactive | inactive | inactive | inactive | inactive | inactive | 35.3 µM (active) | inactive | – | inactive | inactive | inactive | – | – | –
